Hits are enriched below; roughly 3.8% of the tested compounds scored in any of these assays.
HSF-1 act – HSF-1 activators, primary screen, NIH3T3-HGL cells, MG132 stress, luminescence, single point | activation, % at 9 µM | 300,000 compounds, 1.7% hits | NIH3T3-HGL HSF-1 luciferase reporter, 8 h; 100% = twice DMSO control signal;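 active = mean replicate activation of at least 50% with a set share of replicates each reaching 50%; inconclusive = only one of those two conditions met; inactive = mean below 50% and too few replicates reaching it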;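 also: 0% = median of the neutral control wells and 100% = twice that signal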
Wnt bcat act – Wnt/beta-catenin pathway activators, primary screen, cell-based, plate reader, single point; activation, % at 9.35 µM; 300,000 compounds, 1.2% hits; Wnt/beta-catenin reporter cell assay, activator; AID 743398, 2014; in the data active = activation above about 30%, passing the limit was not always enough; inconclusive = no clear call, values can overlap the other calls;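 also: 0% = neutral control wells and 100% = positive control wells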
esBAF inh – Bmi1 luciferase reporter increase in mESCs, primary screen, esBAF inhibitor project, mouse ES cells, Bmi1 luciferase knock-in, single point | 24 h; 100% = twice the neutral-well signal | reporter increase, % at 12.5 µM | 350,000 compounds, 2% hits; in the data active = activation above about 40%; inconclusive = no clear call, values can overlap the other calls;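 also: 0% = median of the plate's neutral control wells and 100% = double that signal; a rise in the Bmi1 reporter signal indicates esBAF inhibition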
HSF1 inhib – HSF1 inhibitors in luciferase reporter cells, primary screen, cell-based, NIH3T3, luminescence; NIH3T3-HGL HSE-luciferase, MG132-induced, luminescence 8 h; hits give low values; activity change, negative = inhibition, % at 7.5 µM (by protocol); 300,000 compounds, 0.77% hits; AID 2098, 2009;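 active = more than half of replicate wells show activity change below -50%, luminescence cut by over half; inconclusive = some wells, but at most half, below -50%; inactive = no replicate well below -50%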;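 also: luciferase reports HSF-1 transcriptional activity via heat shock element; 0% = median of DMSO wells and -100% = zero luminescence signal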
MITF TRPM1 HTS – activators of MITF-driven TRPM1 promoter reporter, primary screen, cell-based, SK-MEL-5, luciferase, single point; activation, % at 12.5 µM; SK-MEL-5 TRPM1-promoter luciferase, 24 h; % of positive control, neutral wells = 0; AID 588334, 2011; 300,000 compounds, 0.75% hits;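 active = mean activation of at least 80% with every replicate also reaching 80%; inconclusive = mean reaches 80% but some replicate falls short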;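 also: 0% = neutral control wells and 100% = parthenolide positive control wells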
Starred values were filed as active, the others as inactive; ? = inconclusive; · = no result shown; ! = not active in a repeat.

SMILES	HSF-1 act	Wnt bcat act	esBAF inh	HSF1 inhib	MITF TRPM1 HTS
C/C(N)=C(/C#N)C(=O)CSc1nnc(Nc2cccc(C)c2C)s1	40	14	86*!	12	45
COc1ccc(N2C(=O)CC(Sc3nnnn3-c3ccc(F)cc3)C2=O)cc1 (stereo not drawn)	70*	-2	-13	40	-16
CC(C)NC(=O)Nc1cccc2c1O[C@H](CN(C)C(=O)Nc1ccc3c(c1)OCO3)[C@H](C)CN([C@H](C)CO)C2=O	·	·	2	·	·
C[C@@H]1CN([C@H](C)CO)C(=O)c2cc(NC(=O)c3ccccc3)ccc2O[C@@H](C)CCCCO[C@@H]1CN(C)C(=O)c1ccncc1	·	·	0	·	·
Cn1c(CNc2ccccc2)nc2ccccc21	39	·	66*	17	-7
Cc1noc(C)c1S(=O)(=O)Nc1ccc2c(c1)CC(=O)N([C@@H](C)CO)C[C@H](C)[C@H](CN(C)C(=O)Nc1ccc(F)cc1)O2	·	·	6	·	·
O=C(NCc1ccc(-c2nc3ccccc3s2)cc1)c1ccco1	45	10	·	13	54
COCCNC(=O)[C@H]1[C@H](CO)[C@H]2Cn3c(ccc(-c4ccc(F)cc4)c3=O)[C@@H]1N2C	·	·	-3	·	·
O=C(NCC1CCCCC1)[C@@H]1[C@@H](CO)[C@@H]2Cn3c(ccc(-c4ccccc4)c3=O)[C@H]1N2	·	·	8	·	·
O=c1[nH]c2ccccc2cc1-c1nnn(-c2ccc(F)cc2)n1	24	?	79*	12	76
O=C(Nc1ccc(F)cc1)Nc1ccc2c(c1)OCO2	34	27	66*	17	104*
Cc1ccc(-c2cc(C(=O)N3CCCC3)no2)cc1	-26	1	-56	-28	-9
C[C@@H]1CCCCO[C@H](CN(C)S(=O)(=O)c2cn(C)cn2)[C@H](C)CN([C@@H](C)CO)C(=O)c2cc(NC(=O)Nc3ccc4c(c3)OCO4)ccc2O1	·	·	5	·	·
Cn1c(CN2CCOCC2)nc2cc(NC(=O)COc3ccccc3)ccc21	·	-3	-1	·	3
O=C(Cc1ccc(Cl)c(Cl)c1)OCC(=O)c1ccc[nH]1	-5	·	-5	-4	6
O=C(OCCN1C(=O)c2ccccc2C1=O)c1ccccc1	·	-4	·	·	1
O=C(Nc1nccs1)[C@H]1[C@H](CO)[C@H]2Cn3c(ccc(-c4ccccc4)c3=O)[C@H]2N1CC1CCCC1	·	·	5	·	·
C[C@H](CO)N1C[C@H](C)[C@@H](CN(C)C)OCCCC[C@H](C)Oc2ccc(NS(=O)(=O)c3ccccc3)cc2C1=O	·	·	-4	·	·
Cc1cccnc1NC(=O)c1ccc(S(=O)(=O)N2CCCCCC2)cc1	-15	-2	·	0	6
CCOc1ccc(S(=O)(=O)N(C)c2ccc(OCC(=O)NCCc3ccc(OC)cc3)cc2)cc1	-63	-1	-20	-53*	-8
O=[N+]([O-])c1ccc(-c2cn3ccccc3n2)cc1	9	35*	·	-2	·
COc1cc2c(cc1OC)-c1cc(Nc3ccc4c(c3)OCCO4)nc(=O)n1CC2	-75	-5	-30	-72*	11
O=C1/C(=C/N(C(=O)c2ccco2)c2ccc(Br)cc2)Sc2ccccc21	19	·	48*	14	38
Cc1cccc(N2C(=N)SCC2=O)c1C	77*	·	·	20	5
COc1ccc(NC(=O)N(C)C[C@@H]2Oc3ccc(NS(=O)(=O)c4ccccc4)cc3CC(=O)N([C@H](C)CO)C[C@@H]2C)cc1	·	·	-1	·	·
SMILES	HSF-1 act	Wnt bcat act	esBAF inh	HSF1 inhib	MITF TRPM1 HTS
CCCn1c(N)c(C(=O)CSc2nc3ccccc3c(=O)n2Cc2ccccc2)c(=O)[nH]c1=O	-89	0	·	-84*	-6
COc1cccc(NC(=O)Nc2ccc3c(c2)C(=O)N(C)C[C@@H](OC)[C@@H](C)CN(C)[C@H](C)CO3)c1	·	·	5	·	·
CCCCC[C@@H](O)c1cc2ccccc2c(=O)o1	·	11	43*	·	-4
COc1ccccc1C(=O)NCC(=O)N/N=C/c1ccc2c(c1)OCO2	-78	-3	2	-73*	17
COc1ccc(OCC(O)COc2ccc(C(=O)O)cc2)cc1 (stereo not drawn)	-4	·	2	1	·
CC(C)C#Cc1ccc2c(c1)O[C@H](CN(C)S(=O)(=O)c1cn(C)cn1)[C@H](C)CN([C@@H](C)CO)S2(=O)=O	·	·	2	·	·
O=C(CSc1ccc(-c2nc3ccccc3[nH]2)cn1)Nc1ccc(S(=O)(=O)NC2CC2)cc1	51*	-2	·	26	30
COCCN1CCN(C(=O)c2cc(COc3cc(C)ccc3C)on2)CC1	30	1	73*	20	45
COc1ccc(NC(=S)Nc2ccccn2)cc1	14	36*	58*	11	?
COc1ccc(NC(=O)c2ccc3ccccc3c2)cc1	62*	12	31	11	·
CC(=O)O/N=C(\N)c1ccc(-c2csnn2)cc1	20	-1	54*	10	43
Cc1noc(C)c1NC(=O)NCC[C@@H]1CC[C@@H](NC(=O)c2ccncc2)[C@@H](CO)O1	·	·	3	·	·
C[C@H](CO)N1C[C@H](C)[C@H](CN(C)S(=O)(=O)c2ccc(Oc3ccccc3)cc2)OCc2cnnn2CCCC1=O	·	·	6	·	·
Cc1ccc(NC(=O)NC2CCCCCCC2)cc1	·	35*	·	·	64
CC(C)(C)c1ccc(N2C(=O)Cc3c2nc(N)c(C#N)c3N)cc1	8	·	51*	-4	·
CNC(=O)C[C@H]1CC[C@@H]2[C@@H](COc3ccc(NC(=O)c4ccc(C(F)(F)F)cc4)cc3C(=O)N2C)O1	·	·	11	·	·
CCOC(=O)c1c(C)oc2c1c(C(c1ccccc1)N1CCOCC1)c(O)c1ccccc12 (stereo not drawn)	26	40*	47*	16	68
O=C(O)CN1C(=O)/C(=C\c2cccc(OCc3ccc(F)cc3)c2)SC1=S	-6	2	4	3	3
COc1ccc(OCc2cccc(C(=O)NN)c2)cc1	-74	3	-24	-66*	-49
O=C(c1ccccc1)C(CCC(CN1CCOCC1)C(=O)c1ccccc1)CN1CCOCC1 (stereo not drawn)	86*	·	-74	64	·
Cc1csc(NC(=O)c2cc(C)oc2C)n1	24	·	63*	12	60
CC1CCCN(c2ccc(C(=O)NCC3CCCO3)cn2)C1 (stereo not drawn)	8	8	50*	1	54
O=S(=O)(c1cccs1)N1CN(Cc2ccc(Cl)cc2)c2nc3ccccc3nc21	·	·	54*	·	3
CCCCSc1nc2c(cnn2-c2ccccc2)c(=O)n1N	35	18	·	20	58
O=C1S/C(=C\c2ccc(N3CCOCC3)o2)C(=O)N1c1ccccc1	32	-4	0	5	61
COc1cccc(C(=O)/C=C2\Sc3ccccc3N2C)c1	28	17	45*	17	50
CCC(=O)N[C@@H]1C=C[C@@H](CC(=O)OC)O[C@@H]1CO	·	·	4	·	·

Source: PubChem (Broad Institute)
